High-throughput results as filed in PubChem BioAssay.
Compounds with a hit are over-represented: about 7.3% of the library has one in this group of screens.
SMN2 splice enh – qHTS Assay for Enhancers of SMN2 Splice Variant Expression. HEK293 SMN2-luciferase splicing reporter, luminescence, 30-36 h. Potency, µM (highest dose often 46.1 µM), without a hit: at the highest dose activity change, positive = activation, hits mostly activators. 210,000 compounds, 2.8% hits; note: % of control where 0% means no effect; nearly all actives have a fitted effect of over 55% in size
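HEK293 cells carry an SMN2 minigene-luciferase reporter in which exon 7 inclusion puts luciferase in frame. Cells were seeded at 2000 cells/well, attached for 10-12 hours, then exposed to compounds for 30-36 hours at 37C before ONE-Glo luminescence.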
NPC1 prom act – qHTS Assay for NPC1 Promoter Activators; 320,000 compounds, 2.4% hits; AID 485313, 2010; Potency, µM (titrated, usually from 9.22 µM), inactives show top-dose activation, actives largely listed as activators; Huh7 NPC1 promoter luciferase reporter, 24 h; note: % of control where 0% means no effect; nearly all actives have a fitted effect of over 60% in size
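Quantitative HTS used a cell-based reporter: Huh7 cells stably bearing the NPC1 promoter upstream of luciferase were treated with compounds for 24 h, and promoter activation was read as luminescence.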
KinaseGlo FLuc – Counterscreen for Luciferase (Kinase-Glo TM) Inhibition. Kinase-Glo luciferase, ATP luminescence, 8 min. Potency, µM (series often up to 38.3 µM), for the others: at the top dose activity change, negative = inhibition, hits mostly inhibitors. 200,000 compounds, 0.28% hits; note: % is set by controls: 0 for no effect and ±100 for the full control effect; nearly all actives have a fitted effect of over 60% in size
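Kinase-Glo luciferase light output from ATP and luciferin was measured with 10 uM ATP, within the enzyme's linear range. Buffer: 50 mM imidazole pH 7.2, 50 mM KCl, 7 mM MgCl2, 0.01% Tween 20, 0.05% BSA; luminescence read after 8 min at ambient temperature.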
Rab9 prom act – qHTS Assay for Rab9 Promoter Activators; AID 485297, 2010; 320,000 compounds, 2.8% hits; Potency, µM (titrated, usually from 9.22 µM), inactives show top-dose activation, negative = inhibition, usual class: activators; Huh7 Rab9 promoter-luciferase reporter, luminescence, 24 h; note: % of control where 0% means no effect; nearly all actives have a fitted effect of over 60% in size
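Promoter activation is measured as luciferase luminescence in Huh7 cells stably transfected with a Rab9 promoter–luciferase construct, following 24 h compound exposure at 37 °C and 10 min reagent incubation at ambient temperature.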
FLuc counter – qHTS profiling assay for firefly luciferase inhibitor/activator using purifed enzyme and Km concentrations of substrates (counterscreen for miR-21 project). Luciferin 4-monooxygenase (Photinus pyralis), P08659. purified FLuc, Km substrates, luminescence inhibition. 360,000 compounds, 6.9% hits. AID 588342, 2011. Potency, µM (titrated, usually from 57.5 µM), for the others: top-dose activity change, negative = inhibition, hits mostly inhibitors;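 note: plate controls were vehicle for no effect and reference inhibitor for full effect; nearly all actives have a fitted effect of over 55% in size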
Target sequence (P08659 whole entry, looked up): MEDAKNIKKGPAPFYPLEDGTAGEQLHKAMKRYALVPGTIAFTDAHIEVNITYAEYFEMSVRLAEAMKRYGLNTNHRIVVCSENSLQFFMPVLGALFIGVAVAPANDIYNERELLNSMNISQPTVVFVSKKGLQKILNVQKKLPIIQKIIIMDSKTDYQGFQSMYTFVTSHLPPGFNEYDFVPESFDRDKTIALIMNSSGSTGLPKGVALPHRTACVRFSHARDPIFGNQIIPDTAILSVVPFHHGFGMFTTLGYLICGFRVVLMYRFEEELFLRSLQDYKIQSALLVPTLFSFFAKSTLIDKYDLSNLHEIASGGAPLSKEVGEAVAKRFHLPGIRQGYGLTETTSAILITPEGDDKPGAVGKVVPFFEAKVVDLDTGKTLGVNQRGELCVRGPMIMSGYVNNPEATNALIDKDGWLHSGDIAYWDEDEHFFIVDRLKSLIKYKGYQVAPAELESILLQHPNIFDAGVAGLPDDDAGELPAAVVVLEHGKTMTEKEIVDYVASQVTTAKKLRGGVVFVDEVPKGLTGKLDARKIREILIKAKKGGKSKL
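Biochemical qHTS of compounds, final roughly 60 µM downward over six points, against 10 nM purified firefly luciferase using Km concentrations of substrates (10 uM D-luciferin, 10 uM ATP) in Tris acetate pH 7.5 buffer; luminescence output.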
ELG1 genotox – qHTS screen for small molecules that induce genotoxicity in human embryonic kidney (HEK293T) cells expressing luciferase-tagged ELG1 | 330,000 compounds, 1.3% hits | HEK293T ELG1-luciferase reporter, luminescence, 16 h | Potency, µM (series often up to 46 µM), without a hit: at the highest dose activity change, positive = activation, usual class: activators; note: % of control where 0% means no effect; nearly all actives have a fitted effect of over 60% in size
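Cells (2,000/well) expressing the ELG1-luciferase fusion are dosed by pin tool and kept 16 hr at 37 °C, 5% CO2. Signal comes from ONE-Glo luciferase reagent after 30 min at room temperature.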
Numbers without * were called inactive; ? = inconclusive; . = no result shown; [ ] = remark or other dose. Calls come from the whole dose curve; as a rule, active = well fitted curve in the direction sought with a large enough effect; inconclusive = small, poorly fitted or top-dose-only effect, or another doubt; inactive = no such curve, though single readings can be large; an effect the other way counts as inactive or inconclusive. Potency is the fitted concentration of half-maximal effect.

SMILES | SMN2 splice enh | NPC1 prom act | KinaseGlo FLuc | Rab9 prom act | FLuc counter | ELG1 genotox
COc1ccc(C(=O)c2no[n+]([O-])c2C(=O)c2ccc(OC)cc2)cc1 | -95% | -1% | 3% | -1% | -3% | 3%
S=c1[nH]nc(-c2cccs2)n1/N=C/c1cn(-c2ccccc2)nc1-c1ccccc1 | . | 12% | . | 5% | 3.4µM* | 1%
Cc1nc(C(C)NC(=O)c2cc(COc3ccc(F)c(F)c3)on2)cs1 (configuration not stated) | . | -16% | . | -3% | -3% | 1%
CC(C)[C@H](NC(N)=O)C(=O)Nc1ccc(Oc2ccccc2)cc1 | -15% | -2% | -1% | -1% | -2% | -6%
COc1cc(O)c2c(=O)c3c(OC)c(O)ccc3oc2c1 | . | 2% | -1% | 8% | 19µM* | ?
CC(=O)Oc1ccc2c(=O)c(-c3ccccc3)coc2c1 | 25µM* | ? | -15% | ? | 13µM* | 0%
Oc1ccc(/C=N/Nc2nccnc2Cl)cc1 | ? | 4µM* | 3.5µM* | 3.2µM* | 11µM* | 12µM*
CC(=O)c1cccc(NC(=O)Nc2ccccc2)c1 | . | 25% | . | 16% | 12µM* | 2%
CC(=O)Nc1ccc(NC(=O)c2cc(-c3ccc4c(c3)OCCO4)on2)cc1 | . | . | . | . | 0.34µM* | .
O=C(c1cccc(F)c1)N1CCC2(CC1)CCN(c1cccc(-c3ccccc3)c1)CC2 | -51% | . | -3% | . | . | .
Cc1nn(-c2ccccc2)c2c1N(CC(=O)N1CCN(c3cccc(Cl)c3)CC1)C(=O)CS2 | . | . | . | . | -17% | .
CC(C)C(=O)Nc1ccc(-c2nnc(-c3ccccc3)o2)cc1 | . | 0.32µM* | . | 0.32µM* | 2.4µM* | ?
Cc1cc(/C=C2/C(=N)N3C(=NC2=O)SN=C3S(C)(=O)=O)c(C)n1-c1ccccc1F | 13µM* | 3.2µM* | -4% | 3.2µM* | 0.3µM* | -3%
COc1ccc(OCCNC(=O)/C=C/c2ccccc2)cc1 | -3% | -2% | -2% | -2% | -6% | 10%
COc1ccc(Cl)cc1C(=O)NNC(=S)NC(=O)c1cc(-c2ccc(Cl)cc2)nc2ccccc12 | -35% | -7% | -8% | -6% | 4% | 1%
O=C(Nc1c2c(nn1-c1ccc(Cl)cc1)CS(=O)(=O)C2)c1cccc(F)c1 | . | . | . | . | 1% | .
COc1ccc(OC)c(S(=O)(=O)N2Cc3ccccc3CC2C(=O)Nc2ccc(C)cc2C)c1 (configuration not stated) | 6% | . | . | . | 0% | .
C=Cc1ccc(C=C)cc1 | -9% | . | . | . | . | .
C=CCSc1nnc(NC(=O)C2=COCCO2)s1 | . | 4µM* | . | 2.2µM* | 17µM* | ?
Cc1occc1C(=O)N/N=C/c1ccc(-c2ccccc2)cc1 | . | 0.32µM* | . | 0.4µM* | 0.67µM* | 0.16µM*
COc1cc(-c2cc(C(=O)Nc3nc4ccccc4s3)c3ccccc3n2)cc(OC)c1OC | -20% | 12% | -2% | -2% | 15µM* | -6%
CCNc1nc(NCC)nc(N/N=C/c2cc(OC)c(OC)c(OC)c2)n1 | . | -4% | . | 0% | ? | -6%
CCN(CC)c1ccc(NC(=S)NC(=O)c2cccs2)cc1 | . | ? | 3% | 0.56µM* | 15µM* | 8%
Cc1ccc(CC2CC(=O)N(c3nc4ccccc4s3)C2=O)cc1 (configuration not stated) | . | -1% | 0% | -9% | 27µM* | 0%
Cc1c(C)n(CCCN(C)C)c2ncnc(Nc3ccc(F)cc3)c12 | . | -1% | . | 7% | -5% | 0%
SMILES | SMN2 splice enh | NPC1 prom act | KinaseGlo FLuc | Rab9 prom act | FLuc counter | ELG1 genotox
O=c1oc2ccccc2cc1-c1csc(Cc2nc(-c3ccc(Cl)cc3)cs2)n1 | -76% | -22% | 1% | -31% | 6% | 9%
NC1(C(=O)O)CCc2cc(P(=O)(O)O)ccc21 (configuration not stated) | -9% | . | . | . | . | .
CC[C@]12CCCN3CCc4c(n(c5ccccc45)C(=O)C1)[C@@H]32 | . | -19% | . | -14% | -2% | 4%
COc1ccccc1NC(=O)CN1C(=O)c2cccc3cccc1c23 | -44% | . | . | . | -1% | .
Cc1ccc(C)c(S(=O)(=O)c2nnn3c2nc(NCc2ccc4c(c2)OCO4)c2sccc23)c1 | . | . | . | . | -19% | .
Cc1cc(S(=O)(=O)n2ccnc2C(C)C)cc([N+](=O)[O-])c1C | 28% | . | . | . | ? | .
Cc1ccc(-c2nnc(Cc3ccc(Cl)cc3)o2)cc1 | 21% | 23% | -2% | 28% | 17µM* | 16µM*
CS(=O)(=O)c1cnc2c(-c3ccsc3)cnn2c1N | 13µM* | 2.8µM* | -1% | 2.8µM* | 11µM* | 21µM*
O=C1CCCc2nc3c(cc21)C(O)Oc1c-3ccc2ccccc12 (configuration not stated) | 25% | 3.2µM* | -1% | 1.1µM* | -11% | ?
O=C(Nc1ccc2oc(-c3cccnc3)nc2c1)c1cccnc1 | -10% | 12% | 3% | 17% | ? | 3%
COCC(C)n1c(C)cc(C(=O)COC(=O)c2ccc3ncsc3c2)c1C (configuration not stated) | -17% | 1% | 3% | 15% | 17µM* | ?
Cc1ccc(-c2cc(-c3nnc(SCC(=O)NC(C)C(C)C)n3N)c3ccccc3n2)cc1 (configuration not stated) | -3% | 0% | -3% | 0% | 8.5µM* | 0%
CN(C)c1ccc(/C=N/N=C/c2ccccc2O)cc1 | -44% | 0.45µM* | -20% | 0.56µM* | 0.3µM* | ?
Clc1cccc(Cl)c1/C=C/c1ccn[nH]1 | . | -21% | . | 8% | 17µM* | 11%
Cc1cccc(NC(=O)CSc2nnc(CNC(=O)c3c(F)cccc3Cl)o2)c1C | 6% | . | . | . | 6% | .
CCc1sc(Nc2cccc(C)c2)nc1-c1cc2cccc(OC)c2oc1=O | . | . | . | . | 7.6µM* | .
O=C(O)c1cccc(NC(=O)c2ccccc2NC(=O)c2ccco2)c1 | . | -5% | . | -2% | ? | 1%
C/C(=N\NC(=O)c1c(Cl)c(C)nn1C)c1cccc(NC(=O)COc2ccccc2)c1 | . | 10% | . | 10% | -1% | -8%
CC1=CC2=NC(=O)/C(=C\c3cc(C)n(-c4ccccc4F)c3C)C(=N)N2O1 | -6%[1.84 µM] | -1% | -3% | -4% | 6µM* | -2%
COc1ccc2cc3cc(C(=O)NCCc4ccccc4)sc3nc2c1Cl | . | . | . | . | -1% | .
Cc1csc(-c2cccnc2)n1 | 7% | -3% | 1% | 3% | 1% | 1%
Cc1ccccc1Cn1c(=O)n(CCCCC(=O)NCCc2ccccc2)c(=O)c2ccccc21 | -7% | . | . | . | 5% | .
Cc1cccc(Cn2c(=O)n3nc(-c4ccccc4)nc3c3ccccc32)c1 | 0% | . | . | . | -13% | .
COc1cccc(/C=C2\SC(=S)N(N3CCOCC3)C2=O)c1OC | 3% | -2% | 1% | -3% | 17µM* | ?
